# High-throughput results as filed in PubChem BioAssay.
# A selection: hits, their analogues and other compounds. The true share with any hit is near 14%.
# HCV inhibitor: qHTS Assay for Inhibitors of Hepatitis C Virus (HCV) | Huh7.5.1 HCVcc-Cre infection, luciferase reporter, 44 h | Potency, µM (doses to about 41.8 µM), inactives show top-dose activity change, negative = inhibition, hits mostly inhibitors | hit rate 3.4% among 340,000; note: potency is the fitted concentration of half-maximal effect
#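 A cell-based infection assay in which seeded cells (1,000 per well) receive test compound after 4 h, are inoculated with HCVcc-Cre at approximately 0.5 moi, and are incubated 44 h before luminescence detection.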
# HCMV antiviral: qHTS Assay for inhibitors of the human cytomegalovirus (HCMV) | hit rate 4.5% among 410,000 | AID 1259415, 2018 | HFF cells, HCMV-luciferase reporter, 72 h; active compounds read low | activity change, negative = inhibition, % at 57.5 µM; in the data active = activity change below about -60%; inconclusive = no clear call, values can overlap the other calls; inactive = above about -39%
#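 Cell-based, HFFs, 1000 cells/well, 16 h 37C; cpds in DMSO + HCMV-luc, MOI 1 PFU/cell; 72 h 37C; OneGlo luminescence after 5 min RT; norm. to buffer vs Salinomycin 10uM.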
# LASV entry inh: qHTS for Inhibitors of binding or entry into cells for Lassa Virus. Lassa virus pseudotype entry inhibition, cell reporter. Potency, µM (titrated, usually from 37.9 µM), for inactives: at the top dose activity change, negative = inhibition, hits mostly inhibitors. hit rate 1.2% among 300,000. AID 540256, 2011; calls by dose curve; tested in HEK293 cells; note: potency is the fitted concentration of half-maximal effect; nearly all actives have a fitted effect of over 50% in size
# MARV entry inh: qHTS for inhibitors of binding or entry into cells for Marburg Virus; Marburg virus pseudotyped entry inhibition, cell reporter; Potency, µM (highest dose often 37.8 µM), without a hit: top-dose activity change, negative = inhibition, usual class: inhibitors; hit rate 1.8% among 300,000; AID 540276, 2011; calls by dose curve; tested in HEK293 cells; note: potency is the fitted concentration of half-maximal effect
# Pf growth 96h: Primary qHTS for delayed death inhibitors of the malarial parasite plastid, 96 hour incubation. P. falciparum luciferase reporter growth, 96 h. Potency, µM (titrated, usually from 28.7 µM), for the others: at the highest dose activity change, negative = inhibition, most hits filed as inhibitors. hit rate 6.9% among 320,000. AID 504834, 2011; note: potency is the fitted concentration of half-maximal effect
#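 Readout is luminescence from an integrated firefly luciferase in P. falciparum. Red cells, 2% hematocrit and 0.05% parasitemia final, were cultured with compound through two parasite generations (96 hours) at 37 C, 5% CO2.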
# Pf growth 48h: Primary qHTS for delayed death inhibitors of the malarial parasite plastid, 48 hour incubation. hit rate 5.9% among 310,000. Potency, µM (top dose mostly 28.7 µM), inactives show top-dose activity change, negative = inhibition, actives largely listed as inhibitors. P. falciparum luciferase growth in erythrocytes, 48 h; note: potency is the fitted concentration of half-maximal effect
#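 Parasite viability was followed by luminescence of a genomically integrated firefly luciferase. Cultures held 0.1% parasitemia at 2% hematocrit (final), incubated under 5% CO2 at 37 C.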
# * marks the source's active call; other numbers are inactive results; ? = inconclusive; · = not tested or not shown; [ ] = remark or other dose. Unless noted, calls come from the whole dose curve; as a rule, active = well fitted inhibition curve with a large enough effect; inconclusive = small, poorly fitted or top-dose-only effect, or another doubt; inactive = no such curve, though single readings can be large or run the other way. % is set by controls: 0 for no effect and ±100 for the full control effect.
SMILES,HCV inhibitor,HCMV antiviral,LASV entry inh,MARV entry inh,Pf growth 96h,Pf growth 48h
CC1CCN(S(=O)(=O)c2ccc3c(c2)N(CC(=O)N2CCN(c4ccccc4)CC2)C(=O)CO3)CC1,·,-15,21%[46.1 µM],?,·,·
COc1ccc(/C=C2\CCc3ccccc3C2=O)cc1O,-9%,20,?,11µM*,252%,214%
Cc1ccc(NC(=O)O/N=C/c2ccc(N(C)C)cc2)cc1,-15%,10,?,12%,-14%,44%
O=C1c2cnccc2CN1Cc1ccccc1,4%,19,6%,2%,3.3µM*,41%
CCOC(=O)c1c(CN2CCN(Cc3ccccc3)CC2)n(C)c2cc(Br)c(OC)cc12,?,37,-1%,26%,?,·
Cc1cc(C)c2oc(C(=O)Nc3sc4c(c3C(=O)NCc3ccco3)CCCC4)cc(=O)c2c1,·,5,1%[46.1 µM],7%[46.1 µM],·,·
CN1CCN(c2nc3cc(N4CCOCC4)ccc3s2)CC1,·,23,·,·,·,·
COc1ccc(OC)c(NC(=O)CSc2nnc(CNC(=O)c3ccco3)o2)c1,2%,-7,-1%,-9%,2.6µM*,·
COc1cccc(CNC(=O)Cn2ncc3c4ccccc4n(Cc4ccccc4)c3c2=O)c1,·,-21,-8%[46.1 µM],27%[46.1 µM],·,·
COc1cc(OC)cc(C(=O)Nc2nc(CC(=O)NCc3ccc(F)cc3)cs2)c1,?,2,?,?,12µM*,?
COc1ccc2cc(-c3csc(-c4cccnc4)n3)ccc2c1,-8%,94,3%,?,·,54%
CCCC(=O)NC(c1ccc(OC)cc1)c1ccc2cccnc2c1O (configuration not stated),3.2µM*,-99*,?,?,?,1.3µM*
Cc1cc2cc(C)c3nnc(SCC(=O)NCc4ccco4)n3c2cc1C,-30%,-79*,-13%,?,-1%,27%
CSc1cccc(NC(=S)N(Cc2ccccc2)Cc2cccnc2)c1,-12%,-31,?,-12%[46.1 µM],36%,?
N#Cc1ccc(Cl)cc1NC(=O)CN1C(=O)C(=O)N(CCC2=CCCCC2)C1=O,·,65,·,·,·,·
O=C1CCCC(=O)C1C(=O)c1ccc(C(F)(F)F)cc1[N+](=O)[O-],·,2,·,·,·,·
O=C(NCc1ccccn1)c1ccc(OC2CCN(Cc3ccccc3)CC2)cc1,11%,-10,-22%,-25%,63%,-5%
Cc1ccc(OCC(O)C(C)NC(C)C)c2c1CCC2 (configuration not stated),·,·,·,16µM*,·,·
Cc1ccc(C(=O)OC[C@H]2O[C@H](Cl)C[C@H]2OC(=O)c2ccc(C)cc2)cc1,·,·,·,1%[14.2 µM],·,·
COCOc1ccc(Br)cc1C(=O)C=Cc1ccc2c(c1)OCO2,·,·,·,6%[14.2 µM],·,·
CN(C)C(=O)CCC(=O)N1CCCC(C(=O)c2ccc3c4c(cccc24)CC3)C1 (configuration not stated),-7%,25,-20%[46.1 µM],?,15µM*,-2%
COc1ccccc1N1CCN(C(=O)c2cccc(S(=O)(=O)N3CCCCCC3)c2)CC1,?,-30,·,·,?,13µM*
COc1ccc(CN(C)CC(O)COc2ccc(-c3ccccc3)cc2)cc1OC (configuration not stated),7.1µM*,29,?,?,0%,?
COC(=O)[C@H]1[C@H](CCc2ccccc2)NC(=O)N(Cc2ccccc2)[C@H]1C,·,·,?,-15%[14.2 µM],·,·
